Assay results taken from PMC7862700, “An all-to-all approach to the identification of sequence-specific readers for epigenetic DNA modifications on cytosine”.

Experiments:
Assay in all cases: DAPPL (digital affinity profiling via proximity ligation, sequencing); 10 mM Tris-HCl pH 7.5, 50 mM NaCl, 1 mM DTT, 4% glycerol, room temperature, 30 min; GST-TFs on glutathione beads, 16-mer random dsDNA library, 0.1% formaldehyde crosslink after washing; high values mean tight binding
Settings in all cases: protein: recombinant; tags: N-terminal GST; dsDNA, one strand shown
FLI1 = target: T1, FLI1 (Homo sapiens, UniProt Q01543 1-452)
T1 sequence: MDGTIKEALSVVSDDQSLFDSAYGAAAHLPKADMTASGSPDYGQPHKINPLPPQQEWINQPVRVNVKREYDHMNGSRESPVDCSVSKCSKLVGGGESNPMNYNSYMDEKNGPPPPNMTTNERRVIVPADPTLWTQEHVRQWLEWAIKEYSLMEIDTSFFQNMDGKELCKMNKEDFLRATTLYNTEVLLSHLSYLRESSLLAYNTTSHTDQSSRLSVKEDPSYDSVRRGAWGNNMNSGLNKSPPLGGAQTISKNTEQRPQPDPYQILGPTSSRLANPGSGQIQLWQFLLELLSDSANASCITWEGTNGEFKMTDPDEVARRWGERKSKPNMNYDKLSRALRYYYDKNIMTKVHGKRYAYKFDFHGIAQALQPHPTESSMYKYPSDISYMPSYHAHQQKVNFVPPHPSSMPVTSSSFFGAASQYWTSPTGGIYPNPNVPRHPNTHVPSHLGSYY
How it was run: (§1)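 GST fusions of human transcription factors were expressed in yeast and captured with glutathione beads. Once given DNA barcodes and pooled alongside a tag-only sample, they were incubated for 30 min at room temperature with 200 nmole of a random double-stranded 16-mer DNA library in Tris/NaCl/DTT/glycerol buffer, then washed, crosslinked (0.1% formaldehyde), proximity-ligated, PCR-amplified and sequenced on an Illumina NextSeq500. The binding signal of each hexamer is its read frequency for a factor divided by its frequency for the tag-only sample.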

ELK1 = target: T2, ELK1 (Homo sapiens, UniProt P19419 1-428)
T2 sequence: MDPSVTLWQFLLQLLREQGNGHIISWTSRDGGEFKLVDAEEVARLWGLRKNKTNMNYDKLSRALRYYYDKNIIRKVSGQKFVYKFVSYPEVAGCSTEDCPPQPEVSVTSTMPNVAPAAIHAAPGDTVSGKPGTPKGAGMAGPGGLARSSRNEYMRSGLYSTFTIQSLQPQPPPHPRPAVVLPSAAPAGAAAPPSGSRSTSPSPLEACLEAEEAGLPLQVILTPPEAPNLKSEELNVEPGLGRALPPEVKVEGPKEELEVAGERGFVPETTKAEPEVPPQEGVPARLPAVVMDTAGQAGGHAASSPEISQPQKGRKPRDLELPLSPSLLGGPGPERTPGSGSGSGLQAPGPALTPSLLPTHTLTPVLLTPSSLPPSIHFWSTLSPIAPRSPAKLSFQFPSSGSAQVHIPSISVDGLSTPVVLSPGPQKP
How it was run: as §1

GABPA = target: T3, GABPA (Homo sapiens, UniProt Q06546 1-454)
T3 sequence: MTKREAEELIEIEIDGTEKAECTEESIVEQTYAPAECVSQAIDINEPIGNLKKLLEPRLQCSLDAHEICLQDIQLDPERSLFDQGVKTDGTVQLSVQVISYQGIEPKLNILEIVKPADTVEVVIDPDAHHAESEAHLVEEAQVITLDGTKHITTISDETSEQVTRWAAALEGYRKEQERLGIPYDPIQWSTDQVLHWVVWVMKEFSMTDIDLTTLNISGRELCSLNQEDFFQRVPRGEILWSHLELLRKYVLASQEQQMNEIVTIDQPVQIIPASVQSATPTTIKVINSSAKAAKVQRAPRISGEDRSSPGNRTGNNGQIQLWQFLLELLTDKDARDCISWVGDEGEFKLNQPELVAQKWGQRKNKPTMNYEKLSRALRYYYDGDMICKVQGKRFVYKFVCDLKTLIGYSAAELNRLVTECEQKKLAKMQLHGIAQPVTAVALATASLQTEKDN
How it was run: as §1

ERG = target: T4, ERG (Homo sapiens, UniProt P11308 1-479)
T4 sequence: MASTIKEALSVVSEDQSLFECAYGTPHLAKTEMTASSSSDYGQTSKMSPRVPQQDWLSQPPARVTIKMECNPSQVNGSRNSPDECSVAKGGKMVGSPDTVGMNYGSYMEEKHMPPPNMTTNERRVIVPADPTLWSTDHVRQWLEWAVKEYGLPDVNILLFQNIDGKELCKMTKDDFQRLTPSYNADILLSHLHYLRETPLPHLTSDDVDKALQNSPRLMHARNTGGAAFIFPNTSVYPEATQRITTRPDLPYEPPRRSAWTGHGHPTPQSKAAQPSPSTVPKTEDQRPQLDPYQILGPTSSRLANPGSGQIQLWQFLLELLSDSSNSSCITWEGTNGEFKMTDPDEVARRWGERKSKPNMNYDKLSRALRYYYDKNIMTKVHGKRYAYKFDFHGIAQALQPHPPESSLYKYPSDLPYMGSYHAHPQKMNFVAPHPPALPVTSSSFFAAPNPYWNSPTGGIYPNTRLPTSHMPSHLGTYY
How it was run: as §1

ELF1 = ELF1 (Homo sapiens, UniProt P32519 1-619)
Chain of ELF1 (P32519 whole entry): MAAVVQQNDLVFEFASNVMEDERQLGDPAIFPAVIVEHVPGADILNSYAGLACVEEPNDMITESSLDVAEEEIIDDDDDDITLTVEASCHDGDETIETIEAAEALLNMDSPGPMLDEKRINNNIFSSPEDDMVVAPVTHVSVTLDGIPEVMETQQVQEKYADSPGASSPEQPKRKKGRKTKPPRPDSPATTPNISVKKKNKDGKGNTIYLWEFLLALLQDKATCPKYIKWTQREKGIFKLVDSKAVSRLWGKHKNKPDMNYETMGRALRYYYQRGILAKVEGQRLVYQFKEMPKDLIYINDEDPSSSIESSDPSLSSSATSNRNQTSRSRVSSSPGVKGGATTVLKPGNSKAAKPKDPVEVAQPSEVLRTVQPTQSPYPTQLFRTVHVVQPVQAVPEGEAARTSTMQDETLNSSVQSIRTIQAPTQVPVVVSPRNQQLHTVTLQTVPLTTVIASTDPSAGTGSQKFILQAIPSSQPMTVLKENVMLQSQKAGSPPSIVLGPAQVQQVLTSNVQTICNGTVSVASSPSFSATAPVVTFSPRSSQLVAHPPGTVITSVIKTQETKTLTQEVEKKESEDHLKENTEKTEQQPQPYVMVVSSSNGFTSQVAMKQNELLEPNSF
How it was run: as §1

EHF = target: T5, EHF (Homo sapiens, UniProt Q9NZC4 1-300)
T5 sequence: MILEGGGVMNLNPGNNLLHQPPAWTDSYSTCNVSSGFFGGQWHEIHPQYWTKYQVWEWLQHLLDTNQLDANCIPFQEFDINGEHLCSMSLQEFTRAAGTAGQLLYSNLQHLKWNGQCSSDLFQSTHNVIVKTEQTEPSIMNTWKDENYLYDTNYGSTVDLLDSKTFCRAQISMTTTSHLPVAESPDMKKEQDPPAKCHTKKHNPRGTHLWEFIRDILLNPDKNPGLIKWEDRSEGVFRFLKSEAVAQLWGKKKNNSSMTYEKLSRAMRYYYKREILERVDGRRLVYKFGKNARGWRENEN
How it was run: as §1

SPI1 = SPI1 (Homo sapiens, UniProt P17947 1-270)
How it was run: as §1

SPIB = SPIB (Homo sapiens, UniProt Q01892 1-262)
Chain of SPIB (Q01892 whole entry): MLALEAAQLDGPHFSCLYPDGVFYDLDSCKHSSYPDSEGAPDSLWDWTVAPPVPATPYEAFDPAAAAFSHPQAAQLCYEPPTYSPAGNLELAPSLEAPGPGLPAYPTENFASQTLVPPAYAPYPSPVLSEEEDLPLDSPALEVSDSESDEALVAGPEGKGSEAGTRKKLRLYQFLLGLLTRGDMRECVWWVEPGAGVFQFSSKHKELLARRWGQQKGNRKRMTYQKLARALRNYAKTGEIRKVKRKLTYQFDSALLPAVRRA
How it was run: as §1

ELK3 = target: T6, ELK3 (Homo sapiens, UniProt P41970 1-407)
T6 sequence: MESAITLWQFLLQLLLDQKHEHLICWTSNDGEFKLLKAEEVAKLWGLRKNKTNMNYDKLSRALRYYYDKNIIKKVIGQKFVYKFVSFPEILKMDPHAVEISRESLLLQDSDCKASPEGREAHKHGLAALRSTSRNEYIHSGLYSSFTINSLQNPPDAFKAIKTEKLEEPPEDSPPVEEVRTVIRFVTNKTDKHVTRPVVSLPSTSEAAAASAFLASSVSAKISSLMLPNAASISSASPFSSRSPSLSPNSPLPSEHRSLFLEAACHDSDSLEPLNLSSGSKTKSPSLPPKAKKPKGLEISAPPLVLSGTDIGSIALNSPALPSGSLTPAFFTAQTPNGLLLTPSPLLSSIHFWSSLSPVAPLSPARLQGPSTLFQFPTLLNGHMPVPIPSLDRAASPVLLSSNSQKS
How it was run: as §1

## ATATTA
FLI1
  binding signal: 1.08 fold enrichment (6-mer frequency, TF over GST control)
ELK1
  binding signal: 1.11 fold enrichment (6-mer frequency, TF over GST control)
GABPA
  binding signal: 1.12 fold enrichment (6-mer frequency, TF over GST control)
ERG
  binding signal: 1.09 fold enrichment (6-mer frequency, TF over GST control)
ELF1
  binding signal: 1.16 fold enrichment (6-mer frequency, TF over GST control)
EHF
  binding signal: 1.08 fold enrichment (6-mer frequency, TF over GST control)
SPI1
  binding signal: 1.03 fold enrichment (6-mer frequency, TF over GST control)
SPIB
  binding signal: 1.16 fold enrichment (6-mer frequency, TF over GST control)
ELK3
  binding signal: 1.13 fold enrichment (6-mer frequency, TF over GST control)
